JMJD2A Tudor inh: qHTS Assay for Inhibitors of JMJD2A-Tudor Domain; Potency, µM (series often up to 114 µM), for inactives: at the highest dose activity change, negative = inhibition, hits mostly inhibitors; hit rate 4.4% among 390,000; AlphaScreen JMJD2A-Tudor / H3K4me3 peptide binding; note: potency is the fitted concentration of half-maximal effect; % is set by controls: 0 for no effect and ±100 for the full control effect; nearly all actives have a fitted effect of over 50% in size
PLK1 PBD block: qHTS for Inhibitors of PLK1-PDB (polo-like kinase 1 - polo-box domain): Primary Screen; Serine/threonine-protein kinase PLK1 (Homo sapiens), P53350; Plk1 PBD binding of FITC phosphopeptide, fluorescence polarization; Potency, µM, for the others: max response, negative = inhibition, hits mostly inhibitors; hit rate 2.8% among 360,000; note: potency is the fitted concentration of half-maximal effect; series mostly up to about 57 µM; % is set by controls: 0 for no effect and ±100 for the full control effect; nearly all actives have a fitted effect of over 65% in size
Target sequence (P53350 whole entry, looked up, the tested form may be a part): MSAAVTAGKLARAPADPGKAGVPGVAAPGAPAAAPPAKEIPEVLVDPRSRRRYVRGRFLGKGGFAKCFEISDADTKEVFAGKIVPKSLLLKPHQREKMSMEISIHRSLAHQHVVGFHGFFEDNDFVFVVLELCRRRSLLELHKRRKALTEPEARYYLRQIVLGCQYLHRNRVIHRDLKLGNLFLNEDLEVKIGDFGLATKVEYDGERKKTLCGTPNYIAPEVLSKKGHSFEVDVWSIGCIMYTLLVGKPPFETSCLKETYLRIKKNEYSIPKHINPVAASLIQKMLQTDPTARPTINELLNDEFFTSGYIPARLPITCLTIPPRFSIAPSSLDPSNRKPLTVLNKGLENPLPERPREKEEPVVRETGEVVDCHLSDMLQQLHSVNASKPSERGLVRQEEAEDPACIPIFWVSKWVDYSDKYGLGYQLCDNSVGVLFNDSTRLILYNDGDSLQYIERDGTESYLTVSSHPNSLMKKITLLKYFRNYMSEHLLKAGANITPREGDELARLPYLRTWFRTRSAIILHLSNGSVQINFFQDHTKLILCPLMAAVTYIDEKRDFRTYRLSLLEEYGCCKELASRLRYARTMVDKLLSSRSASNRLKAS
BAZ2B inh: qHTS Assay for Inhibitors of BAZ2B | Bromodomain adjacent to zinc finger domain protein 2B (Homo sapiens), Q9UIF8 | AlphaScreen BAZ2B-H3K14Ac peptide displacement | Potency, µM (top dose mostly 114 µM), for inactives: top-dose activity change, negative = inhibition, hits mostly inhibitors | hit rate 4.4% among 360,000; note: potency is the fitted concentration of half-maximal effect; % is set by controls: 0 for no effect and ±100 for the full control effect; nearly all actives have a fitted effect of over 60% in size
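In this displacement format the biotinylated H3(5-23) peptide acetylated at Lys14 serves as ligand at 50 nM, with BAZ2B at 50 nM in PBS pH 7.4 containing 0.01% Tween-20. Donor and acceptor beads are 10 ug/mL final.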
HP1b chromo inh: HTS for Inhibitors of HP1-beta Chromodomain Interactions with Methylated Histone Tails; Chromobox protein homolog 1 (Homo sapiens), P83916; AlphaScreen HP1-beta / biotin-H3K9me3 peptide binding; hit rate 0.56% among 390,000; Potency, µM (doses to about 114 µM), for inactives: top-dose activity change, negative = inhibition, actives largely listed as inhibitors; note: potency is the fitted concentration of half-maximal effect; nearly all actives have a fitted effect of over 70% in size
Target sequence (P83916 whole entry, looked up): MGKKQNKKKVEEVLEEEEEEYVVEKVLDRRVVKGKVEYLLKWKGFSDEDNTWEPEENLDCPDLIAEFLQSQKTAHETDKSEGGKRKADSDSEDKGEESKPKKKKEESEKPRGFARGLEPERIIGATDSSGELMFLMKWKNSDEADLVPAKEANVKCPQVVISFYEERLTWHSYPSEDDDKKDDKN
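Compound inhibition of the preformed complex between 50 nM HP1-beta and 50 nM biotinylated H3K9me3 peptide was read by AlphaScreen. Buffer was PBS pH 7.4 with 0.01% Tween-20. Incubations ran 30 min at room temperature, with 10 ug/mL donor/acceptor beads.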
GCN5L2 inh: qHTS Assay for Inhibitors of GCN5L2 | Potency, µM (series often up to 58.9 µM), for inactives: at the highest dose activity change, negative = inhibition, hits mostly inhibitors | Histone acetyltransferase KAT2A (Homo sapiens), Q92830 | GCN5L2 HAT assay, ThioGlo1 CoA-SH fluorescence | hit rate 0.21% among 390,000 | AID 504327, 2011; note: potency is the fitted concentration of half-maximal effect; % is set by controls: 0 for no effect and ±100 for the full control effect
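GCN5L2 (20nM final) in 50mM HEPES, 0.1mM EDTA pH 7.5, 0.01% Tween-20 was preincubated 15 min at room temperature with compound, then given ThioGlo1 (50uM), H3(1-25) peptide (75uM) and acetyl-CoA (70uM); CoA-thiol fluorescence (Ex340/Em540) was read at 0 and 20 min.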
PI5P4K alpha inh: qHTS for Inhibitors of phosphatidylinositol 5-phosphate 4-kinase (PI5P4K); AID 652105, 2013; hit rate 1.2% among 330,000; PI5P4Kalpha enzyme, ADP-Glo luminescence, 60 min; active compounds read low; max response, %; active = max response of -50% or lower; inconclusive = between -30% and -50%; inactive = -30% or higher; note: value at the top dose of about 77 µM; % is set by controls: 0 for no effect and ±100 for the full control effect
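Compounds were pin-transferred onto PI5P4Kalpha and substrate in HEPES pH 7.4 buffer with EGTA, CHAPS and 5% DMSO. ATP (5 microM final) started the reaction, which ran 60 minutes at room temperature before ADP-Glo detection.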
ADP-Glo counter: qHTS for Inhibitors of PI5P4K: ADP-Glo counter assay; shares compounds with PI5P4K alpha inh; ADP-Glo detection counter-screen, luciferase luminescence, no enzyme; Potency, µM (highest dose often 76.9 µM), for the others: at the top dose activity change, negative = inhibition, actives largely listed as inhibitors; 1,100 tested, under 10 active
Active calls of the source: *; ? = inconclusive; nt = no result given; [ ] = remark or other dose. An excerpt weighted towards active compounds, which were near 7% of everything screened. Unless noted, calls come from the whole dose curve; as a rule, active = well fitted curve in the direction sought with a large enough effect; inconclusive = small, poorly fitted or top-dose-only effect, or another doubt; inactive = no such curve, though single readings can be large; an effect the other way counts as inactive or inconclusive.

SMILES | JMJD2A Tudor inh | PLK1 PBD block | BAZ2B inh | HP1b chromo inh | GCN5L2 inh | PI5P4K alpha inh | ADP-Glo counter
CCN1CCN(CCCNC(=O)CNC(=O)c2nn(-c3ccc(OC)cc3OC)c(=O)c3ccccc23)CC1 | -4% | -8% | 1% | 16% | 3% | 0 | nt
Cc1cc2c(s1)c1cnn(Cc3c(F)ccc(C)c3F)c(=O)c1n2C | -33% | nt | nt | nt | nt | nt | nt
O=C(NCCN1CCN(c2ccccc2)CC1)C1CCCN(S(=O)(=O)c2cnc[nH]2)C1 (centres undefined) | -28% | -7% | 1% | 22% | -2% | -61* | 4%
O=C(Nc1cccc(Cl)c1)Nc1nnc(-c2ccncc2)s1 | 0% | -6% | -1% | 20% | ? | -60* | -5%
NC(=O)C1CCCN(C(=O)c2ccc(Cl)c(S(=O)(=O)N3CCc4ccccc43)c2)C1 (centres undefined) | -25% | -13% | 5% | 1% | -28% | -27 | nt
COCCN(C(=O)COC(=O)c1cc2c(s1)CCCC2)c1c(N)n(Cc2ccccc2)c(=O)[nH]c1=O | -23% | -2% | -9% | 3% | -8% | -56* | -3%
CC(=O)NC1CC(=O)N(c2ccc3c(c2)OCCO3)C1 (centres undefined) | -5% | nt | -14% | 25% | -6% | nt | nt
CCC1=Nc2cc(C(=O)O)ccc2Sc2ccccc21 | -19% | -19% | -8% | 41% | -3% | -57* | -2%
O=C(CSc1nc2[nH]c(=O)cc(O)c2s1)Nc1ccc(Cl)c(C(F)(F)F)c1 | -29% | -16% | -4% | 19% | -9% | -54* | 2%
Cc1ccccc1CN1C(=O)C(C)Sc2ccc(-c3ccco3)cc21 (centres undefined) | nt | -21% | nt | nt | nt | -54* | -4%
CC(C)c1ccc(S(=O)(=O)c2nnn3c2nc(NCc2cccs2)c2sccc23)cc1 | 0% | nt | -20% | 20% | -2% | nt | nt
COc1ccccc1N1CCN(CC(O)COCCOc2ccc(Br)cc2)CC1 (centres undefined) | ? | 3% | ? | 5% | -1% | -10 | nt
O=C(c1ccccc1Br)N1CCc2c([nH]c3ccccc23)C1 | ? | 6% | ? | -16% | ? | 1 | nt
CS(=O)(=O)c1ccc(C(=O)Nc2nc(-c3ccco3)c(-c3ccco3)s2)cc1 | ? | -27% | 40µM* | 40µM* | ? | -84* | 4%
Cc1c(-c2cc(C(=O)O)on2)cnn1C | -17% | -12% | -14% | 37% | -3% | -51* | -10%
CCN(CC(=O)Nc1ccc2c(c1)OCCO2)C(=O)c1ccccc1Br | -7% | 3% | nt | 51% | 0% | -1 | nt
Cc1cccc(CCNC(=O)COc2cc(=O)n(C)c3ccccc23)c1 | 11% | 8% | 1% | 23% | -6% | 7 | nt
CCCNC(=O)C12CCC(C)(c3nc4cc(C)c(C)cc4nc31)C2(C)C (centres undefined) | -3% | 3% | -1% | 35% | -6% | 5 | nt
COc1ccc(C(=O)NCc2nnc(SC)n2C2CCCCC2)cc1 | -21% | -7% | -5% | 19% | -1% | -54* | 9%
COc1ccc(OC)c(NC(=O)C2(C)CCN2Cc2ccccc2OC(F)F)c1 (centres undefined) | nt | -1% | nt | nt | nt | 16 | nt
c1ccc2c(CCNc3ncnc4nc[nH]c34)c[nH]c2c1 | ? | -1% | -33% | 8% | 3% | nt | -2%
S=C(NCc1ccccc1)N1CCc2ccccc2C1 | 4%[57.1 µM] | -6% | 25% | 56% | -7% | -93* | 6%
Cc1cccc(Nc2nc(-c3ccncc3)cs2)c1 | -32% | -3% | 0% | 29% | -1% | -6 | nt
CC(=O)Nc1cccc2cc(O)ccc12 | ? | -22% | nt | ? | nt | -63* | 3%
C/[N+]([O-])=C\C1C(=O)CCCC1=O | 3% | -15% | -21% | -3% | -8% | 1 | nt
SMILES | JMJD2A Tudor inh | PLK1 PBD block | BAZ2B inh | HP1b chromo inh | GCN5L2 inh | PI5P4K alpha inh | ADP-Glo counter
C=Cc1ccc(Cn2c(C)c(CNCCc3ccccc3C)c(C(=O)O)c2C)cc1 | ? | nt | ? | -14% | -4% | nt | nt
O=c1cc(-c2ccccc2)[nH]n1-c1nc2ccccc2[nH]1 | 56µM* | -8% | 28µM* | 20% | -16% | -76* | 2%
COc1ccccc1Nc1ccc2c(O)cc(S(=O)(=O)O)cc2c1 | 20µM* | 11µM* | nt | 22µM* | nt | -102* | 2%
COc1ccc(Cl)cc1NC(=O)CN1c2ccccc2S(=O)(=O)c2ccccc21 | -24% | nt | -18% | 23% | -7% | nt | nt
NC(=O)c1ccsc1NC(=O)COC(=O)c1nc(Cl)ccc1Cl | -13% | -9% | -5% | 22% | 3% | -53* | -3%
COc1ccc(-c2cnc(C)o2)cc1S(=O)(=O)Nc1c(C)cc(C)cc1C | ? | nt | ? | 15% | 20% | nt | nt
CC1CCN(S(=O)(=O)c2ccc3c(c2)N(CC(=O)NCCN(C)C)C(=O)CS3)CC1 | -11% | nt | -7% | 27% | -6% | nt | nt
CC(=O)N1CCN(S(=O)(=O)c2cccc(C(=O)Nc3ccc(F)c(F)c3)c2)CC1 | -1% | -8% | 1% | 4% | -5% | -19 | -1%
CCN1CCN(C(=O)Cn2nc(-c3ccc(Cl)cc3)ccc2=O)CC1 | -17% | -2% | -10% | 7% | -13% | ? | -8%
CN(C)S(=O)(=O)c1cccc(C(=O)OCC(=O)Nc2sccc2C(N)=O)c1 | -29% | -7% | -8% | 1% | -8% | -66* | -4%
COc1ccc(NC(=O)CCNS(=O)(=O)c2ccc3c(c2)CC(C)N3C(C)=O)cc1 (centres undefined) | -13% | -14% | -8% | 41% | -3% | 1 | nt
COC(=O)[C@]12CCCCC=C1N(CCc1ccc(OC)c(OC)c1)C(=O)[C@H](CC(=O)NCC13CC4CC(CC(C4)C1)C3)C2 | nt | -12% | nt | nt | nt | -1 | nt
O=c1cc(CSc2nnc(-c3cccs3)n2Cc2ccccc2)nc2sc3ccccc3n12 | -35% | -20% | 45µM* | 22% | -12% | -51* | 6%
O=C1Nc2cc(Cl)ccc2Nc2cscc21 | -30% | nt | nt | -3% | nt | nt | 2%
CCOc1ccc(CCNc2ncnc3onc(-c4ccc(F)cc4)c23)cc1OCC | -3% | nt | 1% | -6% | -1% | nt | nt
CC(=O)c1ccc(NC(=O)c2cnn3ccccc23)cc1 | 2% | -2% | -8% | 44% | -16% | -76* | -8%

Assay outcomes from PubChem BioAssay.
